High-throughput results as filed in PubChem BioAssay.
This is a sample that favours compounds with a hit; in the whole collection about 4.7% have one here.
RecA splice inh = blocks M. tuberculosis RecA intein splicing; inhibition, % (no concentration beside the values); cell-free RecA intein splicing, fluorescence; AID 2221; actives 0.75% (n = 290,000); in the data active = inhibition above about 30%;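 note: 0% = vehicle wells and 100% = reference inhibitor control wells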
CCHFV vOTU inh = CCHFV vOTU protease inhibition; Pep-AMC fluorescence; inhibition, % at 11.5 µM; AID 651958; actives 0.55% (n = 370,000); note: 0% = vehicle wells with enzyme and 100% = no enzyme wells
3CLpro inhibitor = SARS-CoV 3CLpro protease inhibition; P0C6X7; recombinant SARS-CoV 3CLpro, quenched FRET peptide cleavage; inhibition, % at 6 µM; actives 0.14% (n = 290,000); in the data active = inhibition above about 12%
GDH-TPI counter-1 = counter-screen for M. tuberculosis FBA inhibitors: GDH-TPI coupled enzymes; AID 588335; GDH-TPI coupled enzyme counterscreen, NADH absorbance; actives 1.2% (n = 360,000); inhibition, % at 4.8 µM;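 note: 0% = DMSO wells and 100% = wells lacking the enzyme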
DUSP3 inh = inhibitors of human VHR1 phosphatase (DUSP3). P51452. recombinant VHR phosphatase, pNPP absorbance. inhibition, % at 13.3 µM. actives 0.52% (n = 290,000). AID 1654; in the data active = inhibition above about 50%
Target sequence (P51452 whole entry, looked up): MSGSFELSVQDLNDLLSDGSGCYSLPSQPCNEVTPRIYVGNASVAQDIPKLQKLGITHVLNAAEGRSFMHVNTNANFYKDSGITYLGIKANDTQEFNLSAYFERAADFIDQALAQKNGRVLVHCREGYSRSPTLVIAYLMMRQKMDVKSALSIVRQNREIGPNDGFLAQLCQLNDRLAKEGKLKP
FBA Mtb inh = Mtb fructose-bisphosphate aldolase inhibition; AID 588726; purified M. tuberculosis FBA, fluorescence read-out; actives 2.3% (n = 360,000); inhibition, % at 1 µM; in the data active = inhibition above about 27%;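 note: 0% = vehicle and 100% = reference inhibitor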
Target sequence (P9WQA3 whole entry, looked up): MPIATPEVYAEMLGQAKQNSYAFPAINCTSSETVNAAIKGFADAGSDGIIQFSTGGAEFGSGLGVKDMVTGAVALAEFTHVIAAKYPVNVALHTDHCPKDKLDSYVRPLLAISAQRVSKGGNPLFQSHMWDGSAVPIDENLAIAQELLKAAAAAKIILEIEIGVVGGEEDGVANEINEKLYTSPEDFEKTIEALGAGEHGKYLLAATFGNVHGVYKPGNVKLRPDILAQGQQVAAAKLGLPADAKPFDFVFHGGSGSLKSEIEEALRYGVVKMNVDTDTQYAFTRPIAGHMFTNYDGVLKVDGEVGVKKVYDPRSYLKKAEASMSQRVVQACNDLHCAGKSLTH
Mtb FBA confirm = confirmation of M. tuberculosis fructose-bisphosphate aldolase inhibitors. shares compounds with FBA Mtb inh. purified M. tuberculosis FBA, fluorescence read-out. inhibition, % at 1 µM. actives 78% (n = 5,600); in the data active = inhibition above about 27%;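 note: 0% = vehicle wells and 100% = reference inhibitor wells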
GDH-TPI counter-2 = inhibits GDH-TPI coupling enzymes, flagging Mtb FBA hits. actives 81% (n = 5,600). AID 652141. shares compounds with FBA Mtb inh. inhibition, % at 1 µM. GDH-TPI coupled enzyme counterscreen, fluorescence; in the data active = inhibition above about 10%
GDH-TPI DR = GDH-TPI dose response counter-screen for Mtb FBA; shares compounds with FBA Mtb inh; GDH-TPI coupled enzyme assay, fluorescence, artifact counterscreen; IC50, µM; actives 79% (n = 170); AID 652145; call rule not given here
* hit, by the source's call; nt = no result given; + = active, no number. Cut-off read from the data, not from the text of the source, unless noted: active = inhibition above about 30%; inactive = the rest.

SMILES | RecA splice inh | CCHFV vOTU inh | 3CLpro inhibitor | GDH-TPI counter-1 | DUSP3 inh | FBA Mtb inh | Mtb FBA confirm | GDH-TPI counter-2 | others
COCc1cc(C)nc2sc(C(=O)OC(C)C)c(N)c12 | -7.5 | 11.8 | 1.1 | 19.4 | 7.1 | 40.6* | + | 174.8*
Cc1ccc(NC(=O)C2c3ccccc3Oc3ccccc32)c(C)c1 | -0.6 | 11.4 | -0.1 | 4.1 | 17.7 | -0.3 | nt | nt
CCOc1ccc(C(CC(=O)O)NC(=O)C2c3ccccc3Oc3ccccc32)cc1 (configuration not stated) | 1.2 | 0.5 | -4.0 | -3.4 | 34.3 | 1.7 | nt | nt
Cc1ccc2nc(C(C)(C)C)c(Cc3cccc(F)c3)n2c1 | nt | 5.9 | nt | nt | nt | 36.2* | 199.9* | 172.2*
CCOC(=O)N1CCC(NC(=O)c2ccc3nc4ccccc4c(=O)n3c2)CC1 | nt | nt | 0.6 | nt | 37.6 | nt | nt | nt
CCOC(=O)c1nn(-c2ccc(F)cc2)cc1O | -4.3 | -14.8 | 2.7 | 4.3 | -2.9 | 3.7 | nt | nt
S=c1[nH]c(-c2ccccc2)cn1/N=C/c1cccnc1 | -1.1 | -10.9 | 0.2 | 18.0 | 0.8 | 33.8* | 94.2* | 84.5*
COc1ccc(C2Nc3ccccc3C(=O)N2NC(C)=O)c(OC)c1 (configuration not stated) | -0.1 | -73.0 | -1.8 | 11.0 | 52.6* | 40.8* | 72.2* | 49.9*
Cc1ccc(NC(=O)C2C3C=CC4(O3)C2C(=O)N(CCCN2CCCCC2)C4C(=O)NC2CCCCC2)cc1C (configuration not stated) | 0.3 | -11.7 | 6.2 | -1.1 | -2.7 | -1.9 | nt | nt
CCOC(=O)N1CCC(NC(=O)c2cc3cc4cc(OC)ccc4nc3o2)CC1 | 0.5 | -20.1 | 1.8 | 16.8 | 25.6 | 86.1* | 24.0 | -5.1
CCOC(=O)Cn1c2ccccc2n2nc(CCC(=O)O)c(=O)nc12 | 3.5 | -21.3 | 2.4 | 1.9 | 25.7 | 57.6* | -2.2 | -2.9
COc1ccc(NC(=O)CCn2c(=S)[nH]c3ccccc3c2=O)cc1Cl | nt | -10.4 | nt | 8.0 | nt | 0.9 | nt | nt
COC(=O)c1ccc2nc(C3CCCCC3)c(Cc3ccccc3OC)n2c1 | nt | 7.2 | nt | nt | nt | nt | nt | nt
CCCCCc1nnc(NC(=O)NS(=O)(=O)c2ccc(C)cc2)s1 | -0.9 | 13.4 | -0.8 | 1.5 | -19.2 | 41.4* | 150.9* | 120.9*
COc1cc(OC)c(C2=NOC(C(=O)Nc3ccc4c(c3)OCO4)C2)cc1Cl (configuration not stated) | 5.0 | 14.5 | -0.5 | 0.6 | 21.6 | 57.1* | 52.8* | 42.4*
O=C(COc1ccc2c3c(c(=O)oc2c1)CCCC3)N[C@@H](Cc1ccccc1)C(=O)O | 2.8 | -18.3 | 2.6 | 10.4 | 4.9 | 59.4* | 6.6 | -0.8
COc1ccccc1CNC(=O)c1ccccc1C(=O)NC(CC(C)C)C(=O)NCc1ccccc1OC (configuration not stated) | -1.5 | 7.9 | -5.3 | -4.8 | -14.4 | -7.4 | nt | nt
Cc1nnc(NC(=O)c2ccc(S(=O)(=O)N3CC(C)CC(C)C3)cc2)o1 (configuration not stated) | 0.1 | 5.2 | 0.5 | -3.7 | 31.1 | -0.4 | nt | nt
CCN(CC)C(=O)C1=C(C)N(Cc2ccccc2)C(=O)C(CC(=O)NC2CC2)C1 (configuration not stated) | nt | 5.9 | nt | 16.0 | nt | 5.7 | nt | nt
COc1cc2cc(C(=O)O)n(C)c2c(OC)c1OC | -1.0 | -10.5 | 1.4 | 9.8 | 25.4 | 58.7* | 68.0* | 61.3*
CC(SCc1ccccc1)C(=O)Nc1ccc(F)cc1 (configuration not stated) | 2.1 | 5.3 | -5.0 | 1.9 | 12.5 | 2.0 | nt | nt
Cc1cc(=O)n2[nH]c(C(F)(F)F)c(-c3ccccc3)c2n1 | -0.8 | nt | 7.1 | 1.0 | 7.2 | 64.0* | 165.0* | 135.3*
COc1ccc(-c2c(C)oc3c(CN4CCN(C)CC4)c(O)ccc3c2=O)cc1 | -3.4 | -93.5 | -0.8 | 19.7 | -6.1 | 101.8* | 63.0* | 39.6*
CCOC(=O)C1=C(C(=O)OCC)C2N(Cc3ccc(C#N)cc3)c3ccccc3[C@@]23C[C@@H](C(=O)OC)N(S(=O)(=O)c2ccccc2)C3=N1 (some centres not stated) | nt | 0.4 | nt | nt | nt | nt | nt | nt
Cc1ccc(C(=O)OCC(=O)Nc2c(C)nn(-c3ccccc3)c2C)c(O)c1 | nt | -2.1 | nt | 15.2 | nt | 4.8 | nt | nt
SMILES | RecA splice inh | CCHFV vOTU inh | 3CLpro inhibitor | GDH-TPI counter-1 | DUSP3 inh | FBA Mtb inh | Mtb FBA confirm | GDH-TPI counter-2 | others
Cc1cccc(-c2cc(C(=O)NCc3ccccn3)c3ccccc3n2)c1 | -1.0 | -2.4 | 2.6 | 7.9 | 18.1 | 13.6 | nt | nt
O=C1Nc2ccc(S(=O)(=O)N(CCO)CCO)c3cccc1c23 | -1.7 | -61.2 | -3.4 | 8.5 | 7.9 | 32.1* | -0.5 | -5.4
CCN1CC2(COC(=O)c3ccccc3N)CCC(OC)C34C5CC6C(OC)CC(O)(C5C6OC)C(O)(C(OC)C23)C14 (configuration not stated) | -1.3 | nt | 5.1 | 1.8 | 18.6 | 36.0* | -2.9 | -5.7
N#CCSc1n[nH]c2nc3c(c(=O)n12)C1(CCCCC1)Cc1ccccc1-3 | 5.1 | 18.1 | 7.8 | 2.6 | 8.4 | 28.4* | -0.7 | -2.9
COc1ccc2c(c1)cc(C(=O)N[C@H](C(=O)N1CCC(C(=O)O)CC1)C(C)C)n2C | -1.5 | -13.4 | -1.6 | -3.5 | -9.3 | 64.7* | 119.9* | 98.9*
Cc1[nH]n2c(=O)c3c(nc2c1-c1cccc2ccccc12)CCC3 | 3.6 | -13.5 | -7.9 | 7.7 | 37.0 | 50.8* | 132.2* | 96.2*
Cc1nc(C)n(CCNC(=O)c2ccco2)n1 | -2.9 | -12.7 | 1.7 | 8.6 | 26.2 | -1.2 | nt | nt
O=C(N/N=C/c1ccco1)/C(=C/c1cccc([N+](=O)[O-])c1)NC(=O)c1ccccc1 | 9.6 | -4.5 | 2.6 | 28.5 | 4.9 | -3.6 | nt | nt
CC[C@H](C)Cc1cn([C@@H](CCCCNC(=O)OC(C)(C)C)C(=O)NCCCCCCCCCCC(=O)N2CCN(C(=O)OC(C)(C)C)CC2)nn1 | nt | 17.8 | nt | 10.3 | nt | 106.2* | 66.3* | 48.1*
COCCCNC(=O)c1c(NC(=O)c2ccco2)n(Cc2ccccc2)c2nc3ccccc3nc12 | -71.8 | -49.2 | 1.9 | 15.4 | -11.9 | 44.7* | 46.9* | 37.2*
CCOCCCNC(=O)c1cc2c(=O)[nH]c3ccccc3c2s1 | 2.5 | -31.5 | -5.3 | 11.0 | 20.1 | 70.9* | + | +
COC(=O)Cc1c[nH]c2cccc(OCC(O)CN(Cc3ccccc3)C(C)C)c12 (configuration not stated) | 1.9 | 3.0 | -1.1 | -2.8 | -9.2 | 29.3* | 24.6 | 25.3*
OCC[C@H]1C[C@H](O)[C@@H](O)[C@@]2(OCCCc3ccccc32)O1 | nt | -0.4 | nt | 4.2 | nt | 6.1 | nt | nt
CCN1CCN(CCCNC(=O)c2cc3c(=O)[nH]c4ccccc4c3s2)CC1 | -2.3 | -60.5 | -4.4 | 6.9 | 2.0 | 89.0* | 6.2 | -1.3
